Measurements published in PubChem BioAssay AID1508625 (Wald Lab, School of Medicine, Case Western Reserve …, 2021).

experiment: enhancers of NK cell killing of ovarian tumor cells, primary screen, imaging, OVCAR3, primary NK cells, calcein-AM imaging (AID 1508625); conditions: OVCAR3 lysis by primary NK cells, at 5 µM; z-score: measured here: robust Z-score, single-point normalisation;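 note: compound given to NK cells 16 h before adding targets at 1.5 to 1 ratio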

SMILES | corrected activity, negative = more killing | z-score
O=C(Nc1ccccc1C(=O)O)c1cc(S(=O)(=O)Nc2ccc(Br)cc2)ccc1Cl | -14.5% | -3.06
c1ccc(CN2CCN(Cc3ccc4ccccc4c3)CC2)nc1 | -2.43% | -1.08
c1ccc(-c2nnc3n2C2(CCCCC2)Cc2ccccc2-3)cc1 | 0.806% | 0.417
Cc1cc(C)c(S(=O)(=O)NCc2ccc(C(=O)NCCc3ccc(Cl)cc3)cc2)c(C)c1 | -5.64% | -1.38
N#Cc1c(NC(=O)CN2C(=O)C3CC=C(Cl)CC3C2=O)sc2c1CCC2 (stereo not given) | -0.241% | -0.0746
O=C(Nc1ccc(Cl)cc1)c1ccc(F)c(S(=O)(=O)N2CCOCC2)c1 | -4.69% | -1.77
CCOc1ccccc1NC(=O)CC1Sc2ccc(C(F)(F)F)cc2NC1=O (stereo not given) | -3.99% | -2.14
Cc1cc(N2CCN(C(=O)c3cccc(F)c3F)CC2)c(F)cc1[N+](=O)[O-] | -4.4% | -1.92
O=C(CCn1c(SCc2ccccc2Cl)nc2cc3c(cc2c1=O)OCO3)N1CCN(c2ccccc2)CC1 | -5.52% | -1.46
O=C(Nc1ccc([N+](=O)[O-])cc1)c1cc2c(=O)n3ccccc3nc2s1 | -3.21% | -0.91
O=C1c2ccccc2C(=O)N1CCCCCCN1CCN(c2cccc(Cl)c2)CC1 | -4.02% | -0.848
O=C(COc1ccccc1)NCCSc1nc2ccccc2s1 | -4.8% | -1.81
O=C(O)c1cc(Cl)ccc1NS(=O)(=O)c1ccc(Cl)cc1 | -1.75% | -0.369
Cc1ccc([N+](=O)[O-])cc1NS(=O)(=O)c1ccc(Cl)cc1 | 4.17% | 1.33
COc1cc(C=Nc2ccc(Oc3ccccc3)cc2)ccc1OC(C)=O | -3.39% | -1.34
O=CN1CCN(c2nc3ccccc3nc2C(F)(F)F)CC1 | -2.49% | -1.02
CCN(C(=O)c1cc2cc3ccc(OC)cc3nc2o1)c1cccc(C(F)(F)F)c1 | -3.66% | -0.898
CC(C)C(CC(=O)O)NS(=O)(=O)c1ccc(F)cc1 (stereo not given) | -3.43% | -0.924
COc1ccc(C(=O)Nc2ccc3oc(-c4ccccc4)nc3c2)cc1OC | -2.95% | -1.28
COc1ccccc1Cn1c(=S)[nH]c2cc(Cl)ccc2c1=O | -3.97% | -1.05
COC(=O)c1ccc(CN2CCN3CCCC3C2C2CCCCC2)cc1 (stereo not given) | -2.78% | -1.21
Cc1onc(-c2ccccc2)c1C(=O)Nc1cccc(Br)c1 | -5.57% | -1.98
O=C(Nc1c[nH]c(=O)[nH]c1=O)c1ccc(N2C(=O)C3C4C=CC(C4)C3C2=O)cc1 (stereo not given) | 0.344% | 0.184
COc1ccc(-c2csc(Nc3ccc(NC(C)=O)cc3)n2)cc1OC | 1.84% | 0.823
CCOc1ccc(C(=O)N2CCc3cc(OC)c(OC)cc3C2)cc1 | -2.29% | -0.852
